Data reported in PubChem BioAssay AID624330 (Southern Research Specialized Biocontainment Screening …, 2012).
Among all 340,000 compounds or so, about 2,100 (0.62%) were called active.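 Rule for the calls: active = first-screen hits whose inhibition reached a set limit at any dose in the follow-up dose series; inconclusive = inhibition above the set first-screen limit but never retested; inactive = the rest.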 Only a sample is shown. Measured potencies and affinities stand elsewhere.

target: Rac GTPase-activating protein 1 (Homo sapiens) (UniProt Q9H0H5); assay: blockers of MgcRacGAP-driven Rac1 GTP hydrolysis – biochemical, ADP Hunter fluorescence, primary and confirmatory, confirmation (AID 624330); conditions: MgcRacGAP-stimulated Rac1 GTP hydrolysis, at 30 µM, hits give high values, GST-tagged Rac1 F28L mutant substrate;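 note: fluorescence reports GDP produced by GAP-driven GTP hydrolysis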
Sequence (Q9H0H5 whole entry, looked up): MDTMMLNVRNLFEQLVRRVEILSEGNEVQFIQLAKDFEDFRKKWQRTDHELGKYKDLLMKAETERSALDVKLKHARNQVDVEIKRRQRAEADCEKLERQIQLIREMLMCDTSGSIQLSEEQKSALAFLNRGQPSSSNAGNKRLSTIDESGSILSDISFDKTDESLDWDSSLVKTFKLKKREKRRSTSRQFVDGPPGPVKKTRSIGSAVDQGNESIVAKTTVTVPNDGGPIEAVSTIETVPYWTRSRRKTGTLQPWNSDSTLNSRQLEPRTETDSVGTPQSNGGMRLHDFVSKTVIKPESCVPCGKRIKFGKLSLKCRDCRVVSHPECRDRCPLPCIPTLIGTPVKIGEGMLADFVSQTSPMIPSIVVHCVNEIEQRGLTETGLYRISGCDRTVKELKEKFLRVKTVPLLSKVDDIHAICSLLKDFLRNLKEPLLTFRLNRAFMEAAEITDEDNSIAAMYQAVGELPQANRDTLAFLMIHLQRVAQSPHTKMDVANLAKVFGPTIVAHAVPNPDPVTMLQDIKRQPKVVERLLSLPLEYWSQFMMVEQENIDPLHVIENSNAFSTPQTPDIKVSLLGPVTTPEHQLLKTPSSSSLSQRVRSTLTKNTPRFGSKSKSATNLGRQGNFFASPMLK

inhibition, inactive:
CCOC(=O)C1CCN(CCC(=O)Nc2ccccc2)CC1 12.6%
Cc1cccc(NC(=S)NCc2cccs2)c1 9.05%
O=C(/C=C/c1ccc(F)cc1)NC(Cc1c[nH]c2ccccc12)C(=O)O (centres undefined) -4.83%
COc1cc(C(=O)N[C@@H](Cc2c[nH]c3ccccc23)C(=O)O)cc(OC)c1OC 1.53%
Cc1nn(-c2ccccc2)c(NC(=O)c2cccs2)c(-c2ccccc2)c1=O 0.27%
Cc1cccc(NC(=O)N2CCCCCC2)c1 4.32%
CCc1cc2c(SCc3ccc(C(=O)OC)o3)ncnc2s1 7.63%
CCOc1cc(/C=C2\SC(=S)N(Nc3ccccc3)C2=O)ccc1O 11.1%
CC(=O)NN1C(=O)/C(=C\c2ccc(Cl)cc2)SC1=S 7.77%
O=C1/C(=C\c2ccc(O)cc2)SC(=S)N1Cc1ccccc1 10.6%
COc1cccc(/C=C2\SC(=S)N(NC(=O)c3ccncc3)C2=O)c1 15.5%
O=C1/C(=C\c2ccc(O)cc2)SC(=S)N1c1cccnc1 2.66%
COc1cc(/C=C2\SC(=S)N(Nc3ccccc3)C2=O)cc(OC)c1OC 11.2%
O=C(NN1C(=O)/C(=C/c2cccs2)SC1=S)c1ccncc1 8.88%
CC(=O)NN1C(=O)/C(=C\c2ccc(C)cc2)SC1=S 9.68%
N/C(=N\OC(=O)Cc1ccc(-c2ccccc2)cc1)c1cccnc1 5.49%
CCNC(=S)N1C2CCC1CC(NC(=O)NC1CCCCC1)C2 (centres undefined) 1.32%
c1ccc(-n2ncc3c(N4CCN(CCOc5cccc6ccccc56)CC4)ncnc32)cc1 -0.49%
CCCCOC(=O)c1cc(Cl)c(O)c(OC)c1 13.4%
CC(NC(=O)c1ccc(F)cc1)c1ccc(F)cc1 (centres undefined) 4.7%
O=C(Nc1ccccc1)C(Cc1ccccc1)c1ccccc1 (centres undefined) -2.68%
CCOc1ccc(N2CC(C(=O)Nc3cc(OCC)c(N4CCOCC4)cc3OCC)CC2=O)cc1 (centres undefined) 2.59%
CCN1CCN(C(=O)C2(NC(=O)Nc3ccccc3Cl)CCCCC2)CC1 2.74%
O=c1ccc(-c2ccccc2)no1 1.17%
Cc1ccc(S(=O)(=O)CCC(=O)OCC(=O)Nc2cc(F)ccc2C)cc1 1.06%
CCOC(=O)CC1C(=O)NCCN1S(=O)(=O)c1cccc(C(F)(F)F)c1 (centres undefined) 7.16%
O=C(Nc1ncnc2sc3c(c12)CCCC3)c1ccncc1 -0.48%
O=C(O)c1ccc(/C=C2\SC(=S)N(NC(=O)c3ccccc3)C2=O)cc1 8.51%
O=C(CCCN1C(=O)/C(=C\c2ccccc2)SC1=S)Nc1ccc(O)cc1C(=O)O 12.8%
COc1cc(/C=C2\SC(=S)N(NC(=O)c3ccccc3OC)C2=O)ccc1O 8.13%
Cc1ccc(/C=C2\SC(=S)N(CCC(=O)NNC(=O)c3ccc(O)cc3)C2=O)cc1 6.6%
O=C(NN1C(=O)/C(=C/c2ccc(O)cc2)SC1=S)c1cccc(O)c1 30.8%
O=C(NN1C(=O)/C(=C/c2cccc(O)c2)SC1=S)c1ccccc1O 5.04%
CCOC(=O)CSc1nc2cc(S(=O)(=O)Nc3ccccc3OC)ccc2o1 5.81%
Clc1cccc(CSc2ncnc3c2ncn3C2CCCCO2)c1 (centres undefined) 2.71%
NS(=O)(=O)c1ccc(CCNC(=O)CN2CCN(Cc3cccc4ccccc34)CC2)cc1 3.28%
O=C1NC(=S)S/C1=C\c1cccc([N+](=O)[O-])c1 11.9%
O=C(O)/C=C/c1ccc([N+](=O)[O-])o1 12.4%
Cc1cc2[nH]c3ccccc3c2cn1 17%
COC(=O)c1c(NC(=O)C2CCCCC2)sc2c1CCN(C(C)C)C2 8.85%
CCOC(=O)N1CCN(CC(O)COc2c(C)cc(C)cc2C)CC1 (centres undefined) 3.3%
O=C(c1ccccc1)N1CCN(CC(O)COc2ccc(Br)cc2)CC1 (centres undefined) 1.08%
CC(=O)N1CCN(CC(O)COc2ccc(OCc3ccccc3)cc2)CC1 (centres undefined) 3.99%
COc1cccc(OCC(O)CN2CCOCC2)c1 (centres undefined) 6.97%
Cc1cccc(C)c1OCC(O)CN1CCN(C(=O)c2ccccc2)CC1 (centres undefined) -23.8%
CCN1CCN(CC(O)COc2cccc(OC)c2)CC1 (centres undefined) 8.83%
CCN(CC)CCNC(=O)NC(=O)c1ccc(Cl)cc1 -9.05%
O=C(NCc1ccccc1F)C(=O)NCC1OCCCN1S(=O)(=O)c1cccs1 (centres undefined) -0.33%
COc1ccc(NC(=O)COc2nsnc2N2CCCCC2)cc1 17.2%
Cc1ccc(N(Cc2ccc(C(=O)NCC3CCCO3)cc2)S(C)(=O)=O)cc1C (centres undefined) -2.07%
COc1ccc(O[C@@H]2O[C@H](COC(C)=O)[C@@H](OC(C)=O)[C@H](OC(C)=O)[C@H]2NC(C)=O)cc1 5.33%
CC(=O)NC1C(Oc2ccc(C=O)cc2)OC(COC(C)=O)C(OC(C)=O)C1OC(C)=O (centres undefined) 0.46%
O=C(NCc1ccc(F)cc1F)Nc1cnccc1C(F)(F)F 0.3%
CC1(c2nnc(-c3ccccc3)o2)CC(c2c(Cl)cccc2Cl)=NO1 (centres undefined) 7.59%
Cc1ccc(/C=N/N2CCN(c3ccccc3)CC2)cc1 14.1%
C(=N\N1CCN(c2ccccn2)CC1)/c1ccccn1 13.7%
Cc1ccc(/C=N/N2CCN(c3ccccn3)CC2)cc1 6.1%
C(=N\N1CCN(c2ccccc2)CC1)/c1ccccc1 9.75%
COc1ccc(CCNC(=O)C2CCN(S(=O)(=O)c3ccc(OC)c(OC)c3)CC2)cc1OC 1.02%
CCCOc1ccc(C2C(C(=O)c3ccc(C)o3)=C(O)C(=O)N2Cc2ccco2)cc1 (centres undefined) 9.74%
O=[N+]([O-])c1ccc(NN=C(C2CC2)C2CC2)c([N+](=O)[O-])c1 9.77%
COC(=O)c1sc2nc(-c3ccccc3)nc(N3CCN(C)CC3)c2c1C 6.27%
COc1ccccc1N1C(=O)CC(Sc2ccccc2N)C1=O (centres undefined) 2.06%
COc1ccc(Cc2c3cc(OC)c(OC)cc3cc[n+]2C)cc1OC -5.7%
COc1ccc(C(=O)Nc2c(O)ccc3ccccc23)cc1OC 9.73%
COc1cc2ccc(=O)oc2cc1O 16.3%
COc1cc2ccc(C(C)=O)c(O)c2cc1OC 8.81%
O=C(CN(Cc1ccc(Cl)cc1)C(=O)CN1C(=O)COc2ccccc21)NC1CCCC1 8.29%
O=C(Nc1cccc(F)c1)Nc1ccc(Cl)cn1 0.09%
CC(=C/c1ccccc1)/C=N/N1CCN(Cc2ccc(C)cc2)CC1 7.95%
CCOC(=O)[C@H](O)[C@@H](O)c1cccc([C@H](O)[C@@H](O)C(=O)OCC)c1 11.8%
CN(Cc1ccccc1)C(=O)c1cc(-c2ccc(Br)cc2)on1 7.89%
Cc1ccc(CSc2nnc(NC(=O)Cn3cnc4ccccc4c3=O)s2)cc1 -8.67%
CCOC(=O)c1c(-c2ccccc2)csc1NC(=O)CCN1CCOCC1 18.3%
CCOC(=O)c1c(-c2ccc(-c3ccccc3)cc2)csc1NC(=O)CCN1CCOCC1 -2.88%
COC(=O)Cn1c(=NC(=O)C2COc3ccccc3O2)sc2cc(S(N)(=O)=O)ccc21 (centres undefined) 3.94%
COC(=O)c1cc(-c2ccc(Cl)cc2)n(-c2ccc(S(N)(=O)=O)cc2)n1 5.18%
O=S(=O)(N/N=C/c1ccc2c(c1)OCCO2)c1ccccc1 9.57%
COC(=O)c1cc(S(=O)(=O)NCc2ccccc2)c[nH]1 11.6%
COc1cc(O)cc2cc3c(c(O)c12)C(=O)CC(C)(O)O3 (centres undefined) -0.09%
CCOc1ccc(S(=O)(=O)n2c([N+](=O)[O-])cnc2C)c(C)c1C 6.34%
Cc1[nH]c(=S)c(C#N)c(C)c1CC(=O)c1ccc(Br)cc1 8.21%
O=C(CN1C(=O)c2ccccc2S1(=O)=O)c1ccc(F)c(F)c1 -3.06%
O=C(CN1C(=O)c2ccccc2S1(=O)=O)c1ccccc1 8.2%
COCCN(C(=O)CSc1nnc(C)n1-c1ccccc1)c1c(N)n(Cc2ccccc2)c(=O)[nH]c1=O 9.16%
Cc1cc(OCC(=O)NCc2ccccn2)c2c(C)cc(=O)oc2c1 2.23%
CN(C)CCCO/N=C(\c1ccccc1)c1ccncc1 24.4%
CN(C)C/C=C(/c1ccc(Br)cc1)c1cccnc1 3.6%
CC(C)c1ccc(NC(=O)NCc2ccccn2)cc1 8.07%
C[C@H](CO)N1C[C@H](C)[C@@H](CN(C)C(=O)Nc2ccc(C(F)(F)F)cc2)Oc2ccc(NC(=O)CCC(F)(F)F)cc2C1=O 5.69%
COCC(C)OC(=O)C(C#N)c1nc2ccccc2nc1N1CCN(Cc2ccccc2)CC1 (centres undefined) 6.54%
O=C(CCn1cnc(-c2ccccc2)c1-c1ccccc1)N/N=C/c1ccc(O)cc1 27.5%
O=C(Cn1cc(C(F)(F)F)ccc1=O)N/N=C/c1ccc(Cl)cc1 11.1%
Cc1cc(C)n(CCC(=O)N/N=C/c2ccccc2O)n1 3.84%
COc1ccc(/C=N/NC(=O)CCn2nc(C)cc2C)cc1O 26.5%
Cc1cc(C)n(CCC(=O)N/N=C/c2ccc(O)cc2O)n1 -27.4%
O=C(CCn1cnc2ccccc21)N/N=C/c1ccccc1O 0.87%
O=C(Cn1cc(C(F)(F)F)ccc1=O)N/N=C/c1ccc(F)cc1 -1.82%
COc1ccc(/C=N/NC(=O)CCn2nc(C)cc2C)cc1 -2.7%
